From the supplement of paper PMC7695840
Counter-ions that a name gives are not always drawn.

test system: Staphylococcus aureus MW2 delta-mecA (mecA-); assay: normalized GFP fluorescence (growth of mecA- strain) (fraction of control range); higher = more growth of mecA- strain; conditions: compound concentration: 150 uM; cefoxitin: subinhibitory; fluorescent label: GFP
Summary of the method: (§1)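 Pre-induced S. aureus MW2 cells with the gene (DsRed) and without it (GFP) were mixed 1:1 in LB holding a subinhibitory antibiotic dose set daily and grown on 150 μM compound (1.5% DMSO) in 1536-well plates, single replicate, for 20 h at 37 °C. DsRed (540/590) and GFP (485/520) readings were scaled per plate between single-strain control medians. Plates with high untreated ratios and rows with DsRed/GFP >10 were excluded.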

| Structure (SMILES) | normalized GFP fluorescence |
| --- | --- |
| C[C@H]1C[C@@H]2[C@H]([C@@H](O)C[C@@]3(C)[C@H]2CC[C@]3(O)C(=O)COC(=O)CCC(=O)O)[C@@]2(C)C=CC(=O)C=C12 | 0.634 |
| CCc1c2c(nc3ccc(OC(=O)N4CCC(N5CCCCC5)CC4)cc13)-c1cc3c(c(=O)n1C2)COC(=O)[C@]3(O)CC | 0.461 |
| OC(CCN1CCCCC1)(c1ccccc1)C1CCCCC1 (stereo not given) | 0.277 |
| CC(C(=O)O)c1cccc(Oc2ccccc2)c1 (stereo not given) | 0.136 |
| O=NN(CCCl)C(=O)NCCCl | 0.549 |
| CC(CN(C)C)CN1c2ccccc2CCc2ccccc21 (stereo not given) | 0.0825 |
| CCOC(=O)[C@H](CCc1ccccc1)N[C@H]1CCc2ccccc2N(CC(=O)O)C1=O | -0.00401 |
| CCN(CC)C(=O)c1cccc(C)c1 | 0.46 |
| O=S(=O)(O)CCS | 0.0478 |
| C#C[C@]1(OC(C)=O)CC[C@H]2[C@@H]3CCC4=CC(=NO)CC[C@@H]4[C@H]3CC[C@@]21CC (mixture of isomers) | 0.0291 |
| CC12CC3CC(C)(C1)CC(N)(C3)C2 | 0.384 |
| Cc1nc(Nc2ncc(C(=O)Nc3c(C)cccc3Cl)s2)cc(N2CCN(CCO)CC2)n1 | 0.0741 |
| CC1=C(/C=C/C(C)=C/C=C/C(C)=C\C(=O)O)C(C)(C)CCC1 [Isotretinoin] | 0.0743 |
| CCN(CC)C(=O)/C(C#N)=C/c1cc(O)c(O)c([N+](=O)[O-])c1 [Entacapone] | 0.111 |
| Cc1ccccc1C(OCCN(C)C)c1ccccc1 (stereo not given) | 0.779 |
| CN(C)CCc1c[nH]c2ccc(CS(=O)(=O)N3CCCC3)cc12 | 0.546 |
| CC(C[N+](C)(C)C)OC(N)=O (stereo not given) | 0.554 |
| Cn1ncnc1[C@H]1c2n[nH]c(=O)c3cc(F)cc(c23)N[C@@H]1c1ccc(F)cc1 [Talazoparib (BMN 673)] | 0.42 |
| COc1ccc(C[C@@H]2c3cc(OC)c(OC)cc3CC[N@+]2(C)CCC(=O)OCCCCCOC(=O)CC[N@@+]2(C)CCc3cc(OC)c(OC)cc3[C@H]2Cc2ccc(OC)c(OC)c2)cc1OC [Cisatracurium besylate (Nimbex)] | 0.62 |
| CN1[C@@H]2CC[C@H]1C[C@@H](OC(=O)c1c[nH]c3ccccc13)C2 [Tropisetron] | 0.528 |

| Structure (SMILES) | normalized GFP fluorescence |
| --- | --- |
| CC(=O)O[C@]1(C(C)=O)CC[C@H]2[C@@H]3C=C(Cl)C4=CC(=O)[C@@H]5C[C@@H]5[C@]4(C)[C@H]3CC[C@@]21C | 0.239 |
| CC(C)(C)NCC(O)COc1cccc2c1CC(O)C(O)C2 (stereo not given) | 0.721 |
| CC(=O)OCC(=O)[C@@]1(OC(C)=O)[C@@H](C)C[C@H]2[C@@H]3C[C@H](F)C4=CC(=O)C=C[C@]4(C)[C@@]3(F)[C@@H](O)C[C@@]21C | 0.256 |
| O=C(O)c1cccc(-c2noc(-c3ccccc3F)n2)c1 [PTC124 (Ataluren)] | 0.0948 |
| CO[C@H]1O[C@@H]2O[C@@]3(C)CC[C@H]4[C@H](C)CC[C@@H]([C@H]1C)[C@@]24OO3 | 0.327 |
| NC(=O)[C@@H]1CCCN1C(=O)[C@H](Cc1c[nH]cn1)NC(=O)[C@@H]1CCC(=O)N1 | 0.621 |
| COc1ccc2cc(CCC(C)=O)ccc2c1 | 0.292 |
| NC(=O)Cc1cccc(C(=O)c2ccccc2)c1N [Nepafenac] | 0.747 |
| COc1cc(NC(C)CCCN)c2ncccc2c1 (stereo not given) | -0.00346 |
| CN[C@@H]1[C@H](O[C@H]2[C@H](O[C@H]3[C@H](O)[C@@H](O)[C@H](NC(=N)N)[C@@H](O)[C@@H]3NC(=N)N)O[C@@H](C)[C@]2(O)CO)O[C@@H](CO)[C@H](O)[C@H]1O | 0.292 |
| COc1cc(/C=C/C(=O)N2CCN(CC(=O)N3CCCC3)CC2)cc(OC)c1OC [Cinepazide maleate] | 0.547 |
| N[C@@H](CC(=O)N1CCn2c(nnc2C(F)(F)F)C1)Cc1cc(F)c(F)cc1F | 0.306 |
| NNCCc1ccccc1 | 0.153 |
| C1N2CN3CN1CN(C2)C3 | 0.209 |
| CCc1cc(C(N)=S)ccn1 | 0.386 |
| CC(=O)N(CC(O)CO)c1c(I)c(C(=O)NCCO)c(I)c(C(=O)NCC(O)CO)c1I (stereo not given) | 0.914 |
| CN(C)CCOC(c1ccc(Cl)cc1)c1ccccn1 (stereo not given) | 0.55 |
| CC(=O)OCC(CCn1cnc2cnc(N)nc21)COC(C)=O | 0.204 |
| CC(=O)CC(c1ccc([N+](=O)[O-])cc1)c1c(O)c2ccccc2oc1=O (stereo not given) | 0.279 |
| CCC1=C[C@@H]2CN(C1)Cc1c([nH]c3ccccc13)[C@@](C(=O)OC)(c1cc3c(cc1OC)N(C)[C@H]1[C@@](O)(C(=O)OC)[C@H](OC(C)=O)[C@]4(CC)C=CCN5CC[C@]31[C@@H]54)C2 [Vinorelbine (Navelbine)] | 0.108 |

test system: Staphylococcus aureus MW2 (mecA+); assay: normalized DsRed fluorescence (growth of mecA+ strain) (fraction of control range); higher = more growth of mecA+ strain; conditions: compound concentration: 150 uM; cefoxitin: subinhibitory; fluorescent label: DsRed
Summary of the method: as §1

| Structure (SMILES) | normalized DsRed fluorescence |
| --- | --- |
| C[C@H]1C[C@@H]2[C@H]([C@@H](O)C[C@@]3(C)[C@H]2CC[C@]3(O)C(=O)COC(=O)CCC(=O)O)[C@@]2(C)C=CC(=O)C=C12 | 0.526 |
| CCc1c2c(nc3ccc(OC(=O)N4CCC(N5CCCCC5)CC4)cc13)-c1cc3c(c(=O)n1C2)COC(=O)[C@]3(O)CC | 0.626 |
| OC(CCN1CCCCC1)(c1ccccc1)C1CCCCC1 (stereo not given) | 0.789 |
| CC(C(=O)O)c1cccc(Oc2ccccc2)c1 (stereo not given) | 0.467 |
| O=NN(CCCl)C(=O)NCCCl | 0.898 |
| CC(CN(C)C)CN1c2ccccc2CCc2ccccc21 (stereo not given) | 1.55 |
| CCOC(=O)[C@H](CCc1ccccc1)N[C@H]1CCc2ccccc2N(CC(=O)O)C1=O | 1.44 |
| CCN(CC)C(=O)c1cccc(C)c1 | 1.18 |
| O=S(=O)(O)CCS | 0.565 |
| C#C[C@]1(OC(C)=O)CC[C@H]2[C@@H]3CCC4=CC(=NO)CC[C@@H]4[C@H]3CC[C@@]21CC (mixture of isomers) | 0.642 |
| CC12CC3CC(C)(C1)CC(N)(C3)C2 | 0.672 |
| Cc1nc(Nc2ncc(C(=O)Nc3c(C)cccc3Cl)s2)cc(N2CCN(CCO)CC2)n1 | 0.816 |
| CC1=C(/C=C/C(C)=C/C=C/C(C)=C\C(=O)O)C(C)(C)CCC1 [Isotretinoin] | 1.06 |
| CCN(CC)C(=O)/C(C#N)=C/c1cc(O)c(O)c([N+](=O)[O-])c1 [Entacapone] | 1.35 |
| Cc1ccccc1C(OCCN(C)C)c1ccccc1 (stereo not given) | 1.23 |
| CN(C)CCc1c[nH]c2ccc(CS(=O)(=O)N3CCCC3)cc12 | 1 |
| CC(C[N+](C)(C)C)OC(N)=O (stereo not given) | 0.879 |
| Cn1ncnc1[C@H]1c2n[nH]c(=O)c3cc(F)cc(c23)N[C@@H]1c1ccc(F)cc1 [Talazoparib (BMN 673)] | 0.777 |
| COc1ccc(C[C@@H]2c3cc(OC)c(OC)cc3CC[N@+]2(C)CCC(=O)OCCCCCOC(=O)CC[N@@+]2(C)CCc3cc(OC)c(OC)cc3[C@H]2Cc2ccc(OC)c(OC)c2)cc1OC [Cisatracurium besylate (Nimbex)] | 0.713 |
| CN1[C@@H]2CC[C@H]1C[C@@H](OC(=O)c1c[nH]c3ccccc13)C2 [Tropisetron] | 0.582 |

| Structure (SMILES) | normalized DsRed fluorescence |
| --- | --- |
| CC(=O)O[C@]1(C(C)=O)CC[C@H]2[C@@H]3C=C(Cl)C4=CC(=O)[C@@H]5C[C@@H]5[C@]4(C)[C@H]3CC[C@@]21C | 0.593 |
| CC(C)(C)NCC(O)COc1cccc2c1CC(O)C(O)C2 (stereo not given) | 0.671 |
| CC(=O)OCC(=O)[C@@]1(OC(C)=O)[C@@H](C)C[C@H]2[C@@H]3C[C@H](F)C4=CC(=O)C=C[C@]4(C)[C@@]3(F)[C@@H](O)C[C@@]21C | 1.11 |
| O=C(O)c1cccc(-c2noc(-c3ccccc3F)n2)c1 [PTC124 (Ataluren)] | 0.473 |
| CO[C@H]1O[C@@H]2O[C@@]3(C)CC[C@H]4[C@H](C)CC[C@@H]([C@H]1C)[C@@]24OO3 | 1.13 |
| NC(=O)[C@@H]1CCCN1C(=O)[C@H](Cc1c[nH]cn1)NC(=O)[C@@H]1CCC(=O)N1 | 0.766 |
| COc1ccc2cc(CCC(C)=O)ccc2c1 | 0.79 |
| NC(=O)Cc1cccc(C(=O)c2ccccc2)c1N [Nepafenac] | 0.818 |
| COc1cc(NC(C)CCCN)c2ncccc2c1 (stereo not given) | 0.672 |
| CN[C@@H]1[C@H](O[C@H]2[C@H](O[C@H]3[C@H](O)[C@@H](O)[C@H](NC(=N)N)[C@@H](O)[C@@H]3NC(=N)N)O[C@@H](C)[C@]2(O)CO)O[C@@H](CO)[C@H](O)[C@H]1O | 0.832 |
| COc1cc(/C=C/C(=O)N2CCN(CC(=O)N3CCCC3)CC2)cc(OC)c1OC [Cinepazide maleate] | 0.533 |
| N[C@@H](CC(=O)N1CCn2c(nnc2C(F)(F)F)C1)Cc1cc(F)c(F)cc1F | 0.577 |
| NNCCc1ccccc1 | 0.707 |
| C1N2CN3CN1CN(C2)C3 | 0.452 |
| CCc1cc(C(N)=S)ccn1 | 0.65 |
| CC(=O)N(CC(O)CO)c1c(I)c(C(=O)NCCO)c(I)c(C(=O)NCC(O)CO)c1I (stereo not given) | 0.86 |
| CN(C)CCOC(c1ccc(Cl)cc1)c1ccccn1 (stereo not given) | 0.618 |
| CC(=O)OCC(CCn1cnc2cnc(N)nc21)COC(C)=O | 0.667 |
| CC(=O)CC(c1ccc([N+](=O)[O-])cc1)c1c(O)c2ccccc2oc1=O (stereo not given) | 0.29 |
| CCC1=C[C@@H]2CN(C1)Cc1c([nH]c3ccccc13)[C@@](C(=O)OC)(c1cc3c(cc1OC)N(C)[C@H]1[C@@](O)(C(=O)OC)[C@H](OC(C)=O)[C@]4(CC)C=CCN5CC[C@]31[C@@H]54)C2 [Vinorelbine (Navelbine)] | 0.921 |
